# Measurements reported in article PMC7862700, “An all-to-all approach to the identification of sequence-specific readers for epigenetic DNA modifications on cytosine”.
# Assays:
# Experiment in all cases: DAPPL (digital affinity profiling via proximity ligation, sequencing); 10 mM Tris-HCl pH 7.5, 50 mM NaCl, 1 mM DTT, 4% glycerol, room temperature, 30 min; GST-TFs on glutathione beads, 16-mer random dsDNA library, 0.1% formaldehyde crosslink after washing; high values mean tight binding
# Details in all cases: protein: recombinant; tags: N-terminal GST; dsDNA, one strand shown
# [1] = target: T1, FLI1 (Homo sapiens, UniProt Q01543 1-452)
# T1 sequence: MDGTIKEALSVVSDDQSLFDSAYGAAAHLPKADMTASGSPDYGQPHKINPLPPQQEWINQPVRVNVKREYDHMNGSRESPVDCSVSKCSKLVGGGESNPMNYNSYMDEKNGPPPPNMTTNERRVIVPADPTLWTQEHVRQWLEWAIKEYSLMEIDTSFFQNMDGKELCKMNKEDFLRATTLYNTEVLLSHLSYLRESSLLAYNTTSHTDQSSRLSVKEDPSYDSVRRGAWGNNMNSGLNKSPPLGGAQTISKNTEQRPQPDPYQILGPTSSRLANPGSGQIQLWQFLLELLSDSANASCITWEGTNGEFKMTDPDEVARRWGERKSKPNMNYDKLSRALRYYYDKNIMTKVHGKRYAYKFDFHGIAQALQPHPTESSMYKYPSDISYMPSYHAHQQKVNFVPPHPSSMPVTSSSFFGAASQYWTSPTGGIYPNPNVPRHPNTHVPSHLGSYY
# In short: (§1)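 Binding signal is defined as a hexamer's read frequency for one factor over its frequency for the tag-only sample. To obtain reads, GST-fused human transcription factors were expressed in yeast, captured on glutathione beads, barcoded with DNA and pooled with that sample. Pools met 200 nmole of a 16-mer random double-stranded DNA library in Tris/NaCl/DTT/glycerol buffer for 30 min at room temperature before washing, 0.1% formaldehyde crosslinking, proximity ligation (BsaI/T4 ligase, 1 h, 37 °C), PCR and Illumina NextSeq500 sequencing.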
# [2] = target: T2, ELK1 (Homo sapiens, UniProt P19419 1-428)
# T2 sequence: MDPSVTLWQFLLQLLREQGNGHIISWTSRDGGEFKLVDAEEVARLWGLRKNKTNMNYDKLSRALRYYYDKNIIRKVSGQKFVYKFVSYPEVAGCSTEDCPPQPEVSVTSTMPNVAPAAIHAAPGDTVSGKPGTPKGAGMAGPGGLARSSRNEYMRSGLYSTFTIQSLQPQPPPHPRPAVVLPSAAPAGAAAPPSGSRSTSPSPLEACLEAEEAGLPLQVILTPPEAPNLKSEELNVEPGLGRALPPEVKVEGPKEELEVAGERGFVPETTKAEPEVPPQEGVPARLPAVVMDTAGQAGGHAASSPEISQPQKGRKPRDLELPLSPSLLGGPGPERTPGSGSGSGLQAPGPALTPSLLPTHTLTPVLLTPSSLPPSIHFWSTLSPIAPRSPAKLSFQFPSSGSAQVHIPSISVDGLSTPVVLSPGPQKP
# In short: as §1
# [3] = target: T3, GABPA (Homo sapiens, UniProt Q06546 1-454)
# T3 sequence: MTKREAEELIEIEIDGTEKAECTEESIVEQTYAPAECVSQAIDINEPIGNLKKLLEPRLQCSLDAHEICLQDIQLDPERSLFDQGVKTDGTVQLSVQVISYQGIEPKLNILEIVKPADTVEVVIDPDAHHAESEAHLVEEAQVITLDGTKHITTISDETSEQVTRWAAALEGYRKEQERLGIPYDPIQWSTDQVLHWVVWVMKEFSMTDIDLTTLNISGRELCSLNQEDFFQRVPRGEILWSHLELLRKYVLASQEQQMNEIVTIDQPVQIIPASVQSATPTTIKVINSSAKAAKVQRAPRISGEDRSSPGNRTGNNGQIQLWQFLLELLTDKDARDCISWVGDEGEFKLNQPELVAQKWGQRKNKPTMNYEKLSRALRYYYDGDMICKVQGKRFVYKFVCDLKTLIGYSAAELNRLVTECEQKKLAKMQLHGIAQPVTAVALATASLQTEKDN
# In short: as §1
# [4] = target: T4, ERG (Homo sapiens, UniProt P11308 1-479)
# T4 sequence: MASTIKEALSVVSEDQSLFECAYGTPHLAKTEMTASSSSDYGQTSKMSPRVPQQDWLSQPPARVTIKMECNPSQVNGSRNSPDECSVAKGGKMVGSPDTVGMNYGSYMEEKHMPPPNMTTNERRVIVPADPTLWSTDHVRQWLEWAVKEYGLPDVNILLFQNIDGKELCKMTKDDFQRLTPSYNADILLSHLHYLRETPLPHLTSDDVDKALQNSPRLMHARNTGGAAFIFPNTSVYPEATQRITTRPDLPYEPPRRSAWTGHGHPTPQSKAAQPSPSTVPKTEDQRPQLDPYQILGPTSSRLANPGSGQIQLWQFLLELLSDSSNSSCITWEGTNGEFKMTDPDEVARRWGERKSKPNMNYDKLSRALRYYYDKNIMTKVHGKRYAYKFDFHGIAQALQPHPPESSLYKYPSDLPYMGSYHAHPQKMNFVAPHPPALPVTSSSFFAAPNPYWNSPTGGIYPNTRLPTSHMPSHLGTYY
# In short: as §1
# [5] = target: ELF1 (Homo sapiens, UniProt P32519 1-619)
# ELF1, sequence (P32519 whole entry): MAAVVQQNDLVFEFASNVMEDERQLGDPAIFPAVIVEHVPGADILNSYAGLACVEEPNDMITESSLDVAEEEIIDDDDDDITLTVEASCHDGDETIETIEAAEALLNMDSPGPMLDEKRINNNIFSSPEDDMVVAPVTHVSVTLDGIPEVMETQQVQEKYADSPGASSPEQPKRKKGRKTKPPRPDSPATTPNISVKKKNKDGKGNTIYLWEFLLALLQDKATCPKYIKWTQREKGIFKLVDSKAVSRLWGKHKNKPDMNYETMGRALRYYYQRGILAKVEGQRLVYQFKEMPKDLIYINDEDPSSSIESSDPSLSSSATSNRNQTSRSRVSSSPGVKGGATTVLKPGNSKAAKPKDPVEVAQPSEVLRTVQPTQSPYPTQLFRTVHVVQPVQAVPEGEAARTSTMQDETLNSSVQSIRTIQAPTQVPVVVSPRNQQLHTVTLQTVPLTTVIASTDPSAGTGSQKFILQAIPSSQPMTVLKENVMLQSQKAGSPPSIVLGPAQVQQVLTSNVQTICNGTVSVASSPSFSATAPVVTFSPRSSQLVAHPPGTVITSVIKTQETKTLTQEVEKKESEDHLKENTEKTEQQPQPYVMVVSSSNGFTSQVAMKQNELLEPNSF
# In short: as §1
# [6] = target: T5, EHF (Homo sapiens, UniProt Q9NZC4 1-300)
# T5 sequence: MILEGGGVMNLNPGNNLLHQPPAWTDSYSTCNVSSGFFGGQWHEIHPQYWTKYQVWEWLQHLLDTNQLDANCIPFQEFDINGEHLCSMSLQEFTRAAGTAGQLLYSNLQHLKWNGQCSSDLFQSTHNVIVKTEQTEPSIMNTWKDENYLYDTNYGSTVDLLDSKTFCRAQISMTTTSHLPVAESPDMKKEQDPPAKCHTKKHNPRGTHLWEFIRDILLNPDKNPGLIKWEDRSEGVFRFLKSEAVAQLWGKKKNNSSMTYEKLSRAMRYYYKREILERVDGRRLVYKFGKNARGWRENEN
# In short: as §1
# [7] = target: SPI1 (Homo sapiens, UniProt P17947 1-270)
# In short: as §1
# [8] = target: SPIB (Homo sapiens, UniProt Q01892 1-262)
# SPIB, sequence (Q01892 whole entry): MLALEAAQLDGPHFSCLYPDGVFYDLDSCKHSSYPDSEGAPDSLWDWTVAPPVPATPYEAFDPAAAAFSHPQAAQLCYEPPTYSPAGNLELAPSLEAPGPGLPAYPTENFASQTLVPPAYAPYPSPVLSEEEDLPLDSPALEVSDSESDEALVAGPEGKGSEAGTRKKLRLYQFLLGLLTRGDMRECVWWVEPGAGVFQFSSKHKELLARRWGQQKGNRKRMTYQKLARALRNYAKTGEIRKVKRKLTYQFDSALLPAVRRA
# In short: as §1
# [9] = target: T6, ELK3 (Homo sapiens, UniProt P41970 1-407)
# T6 sequence: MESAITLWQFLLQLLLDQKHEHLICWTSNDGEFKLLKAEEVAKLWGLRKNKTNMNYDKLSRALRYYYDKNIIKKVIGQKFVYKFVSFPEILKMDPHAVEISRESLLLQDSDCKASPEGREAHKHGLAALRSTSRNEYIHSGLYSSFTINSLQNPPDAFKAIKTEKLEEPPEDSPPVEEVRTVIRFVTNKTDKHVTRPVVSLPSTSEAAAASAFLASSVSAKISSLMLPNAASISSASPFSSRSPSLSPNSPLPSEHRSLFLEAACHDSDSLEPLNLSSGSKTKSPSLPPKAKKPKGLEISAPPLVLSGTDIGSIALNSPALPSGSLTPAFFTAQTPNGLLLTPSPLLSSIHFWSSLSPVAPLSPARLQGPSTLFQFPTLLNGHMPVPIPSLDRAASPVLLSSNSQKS
# In short: as §1
# [10] = target: T7, FEV (Homo sapiens, UniProt Q99581 1-238)
# T7 sequence: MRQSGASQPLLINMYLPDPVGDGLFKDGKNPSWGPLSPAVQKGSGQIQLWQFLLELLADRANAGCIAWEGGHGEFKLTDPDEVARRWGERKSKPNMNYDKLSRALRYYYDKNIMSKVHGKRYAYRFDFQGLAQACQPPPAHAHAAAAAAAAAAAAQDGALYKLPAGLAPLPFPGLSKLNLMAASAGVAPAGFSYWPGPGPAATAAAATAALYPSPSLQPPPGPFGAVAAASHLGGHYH
# In short: as §1
# [11] = target: ETV5 (Homo sapiens, UniProt P41161 1-510)
# ETV5, sequence (P41161 whole entry): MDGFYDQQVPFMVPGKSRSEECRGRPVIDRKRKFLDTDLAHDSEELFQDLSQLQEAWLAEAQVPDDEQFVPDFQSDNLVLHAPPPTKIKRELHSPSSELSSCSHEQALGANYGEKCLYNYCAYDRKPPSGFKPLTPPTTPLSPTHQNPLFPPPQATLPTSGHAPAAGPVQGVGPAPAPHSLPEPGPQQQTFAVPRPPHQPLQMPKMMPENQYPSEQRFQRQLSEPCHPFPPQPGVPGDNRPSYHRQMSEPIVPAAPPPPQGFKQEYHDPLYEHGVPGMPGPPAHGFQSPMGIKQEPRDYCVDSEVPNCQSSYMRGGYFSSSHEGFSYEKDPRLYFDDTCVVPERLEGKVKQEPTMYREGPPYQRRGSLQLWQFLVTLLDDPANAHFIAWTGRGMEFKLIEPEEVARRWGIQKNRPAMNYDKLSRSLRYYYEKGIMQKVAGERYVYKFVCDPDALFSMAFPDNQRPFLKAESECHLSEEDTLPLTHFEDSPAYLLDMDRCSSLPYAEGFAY
# In short: as §1
# [12] = target: ELF4 (Homo sapiens, UniProt Q99607 1-663)
# ELF4, sequence (Q99607 whole entry): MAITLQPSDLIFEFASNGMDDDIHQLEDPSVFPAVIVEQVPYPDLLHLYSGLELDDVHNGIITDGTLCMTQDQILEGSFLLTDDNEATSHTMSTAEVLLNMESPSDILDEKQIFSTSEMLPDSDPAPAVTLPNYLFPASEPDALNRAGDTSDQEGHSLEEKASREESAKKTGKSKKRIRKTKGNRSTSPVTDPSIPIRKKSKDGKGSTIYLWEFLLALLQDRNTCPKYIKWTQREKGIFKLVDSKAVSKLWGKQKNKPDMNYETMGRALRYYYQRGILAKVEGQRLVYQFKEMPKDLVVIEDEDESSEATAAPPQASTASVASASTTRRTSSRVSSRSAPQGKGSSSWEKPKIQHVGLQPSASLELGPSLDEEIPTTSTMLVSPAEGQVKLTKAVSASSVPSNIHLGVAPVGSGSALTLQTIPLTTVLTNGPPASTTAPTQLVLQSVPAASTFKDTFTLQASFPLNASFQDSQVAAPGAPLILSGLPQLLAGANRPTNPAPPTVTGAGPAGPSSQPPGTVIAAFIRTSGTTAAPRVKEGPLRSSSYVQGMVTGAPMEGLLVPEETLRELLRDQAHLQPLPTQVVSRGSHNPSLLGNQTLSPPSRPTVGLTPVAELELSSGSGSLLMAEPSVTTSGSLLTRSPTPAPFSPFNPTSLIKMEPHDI
# In short: as §1
# [13] = target: ETV1 (Homo sapiens, UniProt P50549 1-477)
# ETV1, sequence (P50549 whole entry): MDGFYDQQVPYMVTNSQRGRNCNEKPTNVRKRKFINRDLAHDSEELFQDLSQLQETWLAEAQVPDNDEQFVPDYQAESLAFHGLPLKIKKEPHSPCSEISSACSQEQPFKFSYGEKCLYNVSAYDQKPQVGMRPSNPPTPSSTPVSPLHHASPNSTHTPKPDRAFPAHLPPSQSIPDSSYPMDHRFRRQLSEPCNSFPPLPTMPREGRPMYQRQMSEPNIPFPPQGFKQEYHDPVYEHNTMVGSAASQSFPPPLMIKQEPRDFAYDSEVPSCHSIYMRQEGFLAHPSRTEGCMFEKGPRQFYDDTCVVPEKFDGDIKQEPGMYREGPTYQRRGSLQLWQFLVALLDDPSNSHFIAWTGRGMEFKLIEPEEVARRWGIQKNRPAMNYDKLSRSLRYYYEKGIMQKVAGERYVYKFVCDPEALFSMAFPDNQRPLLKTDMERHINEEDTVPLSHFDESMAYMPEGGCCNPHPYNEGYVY
# In short: as §1
# [14] = target: T8, ERF (Homo sapiens, UniProt P50548 1-548)
# T8 sequence: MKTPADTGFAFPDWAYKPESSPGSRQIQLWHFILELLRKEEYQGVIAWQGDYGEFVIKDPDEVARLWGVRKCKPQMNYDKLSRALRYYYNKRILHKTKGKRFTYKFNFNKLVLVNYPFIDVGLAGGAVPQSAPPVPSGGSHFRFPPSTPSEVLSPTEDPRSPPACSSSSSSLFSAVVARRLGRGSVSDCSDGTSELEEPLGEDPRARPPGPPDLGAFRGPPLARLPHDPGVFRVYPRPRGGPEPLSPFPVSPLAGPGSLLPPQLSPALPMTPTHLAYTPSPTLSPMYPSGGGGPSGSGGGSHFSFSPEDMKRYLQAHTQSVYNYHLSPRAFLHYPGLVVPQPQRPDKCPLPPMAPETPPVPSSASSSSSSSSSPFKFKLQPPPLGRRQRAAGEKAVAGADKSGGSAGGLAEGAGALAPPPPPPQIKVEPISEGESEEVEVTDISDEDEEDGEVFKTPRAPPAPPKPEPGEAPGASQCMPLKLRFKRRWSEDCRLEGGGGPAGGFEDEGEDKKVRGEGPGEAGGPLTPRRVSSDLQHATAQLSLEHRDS
# In short: as §1
# [15] = target: T9, ETV3L (Homo sapiens, UniProt Q6ZN32 1-361)
# T9 sequence: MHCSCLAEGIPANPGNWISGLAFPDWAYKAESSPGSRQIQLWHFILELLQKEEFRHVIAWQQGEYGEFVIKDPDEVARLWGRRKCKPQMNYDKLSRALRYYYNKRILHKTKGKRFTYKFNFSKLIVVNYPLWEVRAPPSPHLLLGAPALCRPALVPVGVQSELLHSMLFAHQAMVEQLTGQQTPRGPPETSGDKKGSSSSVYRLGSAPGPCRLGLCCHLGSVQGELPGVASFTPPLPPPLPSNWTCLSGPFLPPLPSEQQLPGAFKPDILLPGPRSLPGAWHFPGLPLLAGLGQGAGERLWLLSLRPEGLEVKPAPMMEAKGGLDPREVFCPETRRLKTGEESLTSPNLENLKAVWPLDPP
# In short: as §1
# [16] = target: T10, ETS2 (Homo sapiens, UniProt P15036 1-469)
# T10 sequence: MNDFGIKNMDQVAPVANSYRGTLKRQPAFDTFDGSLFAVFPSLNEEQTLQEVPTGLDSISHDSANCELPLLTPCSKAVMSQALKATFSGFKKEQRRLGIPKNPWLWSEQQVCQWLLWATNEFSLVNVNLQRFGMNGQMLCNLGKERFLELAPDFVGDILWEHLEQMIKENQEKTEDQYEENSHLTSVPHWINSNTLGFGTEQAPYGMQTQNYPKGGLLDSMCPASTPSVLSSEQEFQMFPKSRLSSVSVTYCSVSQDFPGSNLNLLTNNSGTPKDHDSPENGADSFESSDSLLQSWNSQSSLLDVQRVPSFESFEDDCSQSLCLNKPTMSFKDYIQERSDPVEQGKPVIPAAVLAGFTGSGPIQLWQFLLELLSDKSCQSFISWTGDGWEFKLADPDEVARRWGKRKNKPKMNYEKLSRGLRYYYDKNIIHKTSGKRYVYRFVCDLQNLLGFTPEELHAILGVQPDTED
# In short: as §1
# [17] = target: T11, SPDEF (Homo sapiens, UniProt O95238 1-335)
# T11 sequence: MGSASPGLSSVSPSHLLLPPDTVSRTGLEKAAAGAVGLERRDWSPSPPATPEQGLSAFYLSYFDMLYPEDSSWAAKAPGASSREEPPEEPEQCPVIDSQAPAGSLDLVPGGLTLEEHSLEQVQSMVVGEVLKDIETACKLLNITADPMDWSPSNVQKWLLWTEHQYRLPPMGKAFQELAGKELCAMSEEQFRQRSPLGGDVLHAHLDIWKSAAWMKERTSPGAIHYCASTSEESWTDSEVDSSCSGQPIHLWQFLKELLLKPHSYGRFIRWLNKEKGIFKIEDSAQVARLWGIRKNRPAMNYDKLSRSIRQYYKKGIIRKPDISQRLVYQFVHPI
# In short: as §1
# [18] = target: T12, ETV3 (Homo sapiens, UniProt P41162-2 1-143)
# T12 sequence: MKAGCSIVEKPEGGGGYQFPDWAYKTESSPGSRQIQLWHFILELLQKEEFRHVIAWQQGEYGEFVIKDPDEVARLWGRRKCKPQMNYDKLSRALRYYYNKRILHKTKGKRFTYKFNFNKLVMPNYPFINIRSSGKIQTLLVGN
# In short: as §1
# [19] = target: ETV6 (Homo sapiens, UniProt P41212 1-452)
# ETV6, sequence (P41212 whole entry): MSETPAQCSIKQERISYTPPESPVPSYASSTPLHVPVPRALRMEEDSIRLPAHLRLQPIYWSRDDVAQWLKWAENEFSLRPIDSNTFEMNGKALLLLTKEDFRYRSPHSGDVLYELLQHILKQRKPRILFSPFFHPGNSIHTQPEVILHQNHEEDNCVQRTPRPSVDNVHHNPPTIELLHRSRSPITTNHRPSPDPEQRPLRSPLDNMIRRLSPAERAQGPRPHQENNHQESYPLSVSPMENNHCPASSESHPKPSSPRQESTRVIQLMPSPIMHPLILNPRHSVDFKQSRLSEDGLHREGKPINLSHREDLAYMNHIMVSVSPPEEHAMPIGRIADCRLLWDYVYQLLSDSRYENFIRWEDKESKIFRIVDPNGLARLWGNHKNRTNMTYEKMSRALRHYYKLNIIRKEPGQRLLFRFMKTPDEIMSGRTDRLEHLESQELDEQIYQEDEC
# In short: as §1
sequence,measurement,setting,value
CCAACC,binding signal,[1],"1.12 fold enrichment (6-mer frequency, TF over GST control)"
same,binding signal,[2],"1.1 fold enrichment (6-mer frequency, TF over GST control)"
same,binding signal,[3],"1.01 fold enrichment (6-mer frequency, TF over GST control)"
same,binding signal,[4],"1.09 fold enrichment (6-mer frequency, TF over GST control)"
same,binding signal,[5],"1.16 fold enrichment (6-mer frequency, TF over GST control)"
same,binding signal,[6],"1.04 fold enrichment (6-mer frequency, TF over GST control)"
same,binding signal,[7],"1.11 fold enrichment (6-mer frequency, TF over GST control)"
same,binding signal,[8],"1.06 fold enrichment (6-mer frequency, TF over GST control)"
same,binding signal,[9],"1.06 fold enrichment (6-mer frequency, TF over GST control)"
same,binding signal,[10],"1.1 fold enrichment (6-mer frequency, TF over GST control)"
same,binding signal,[11],"1.01 fold enrichment (6-mer frequency, TF over GST control)"
same,binding signal,[12],"1.15 fold enrichment (6-mer frequency, TF over GST control)"
same,binding signal,[13],"1.04 fold enrichment (6-mer frequency, TF over GST control)"
same,binding signal,[14],"1.14 fold enrichment (6-mer frequency, TF over GST control)"
same,binding signal,[15],"1.09 fold enrichment (6-mer frequency, TF over GST control)"
same,binding signal,[16],"1.18 fold enrichment (6-mer frequency, TF over GST control)"
same,binding signal,[17],"1.11 fold enrichment (6-mer frequency, TF over GST control)"
same,binding signal,[18],"1.11 fold enrichment (6-mer frequency, TF over GST control)"
same,binding signal,[19],"1.08 fold enrichment (6-mer frequency, TF over GST control)"
